# Assay outcomes (PubChem)
# Compounds with a hit are over-represented: about 6% of the library has one in this group of screens.
# D1 agonist = activates the human D1 dopamine receptor; activation, % at 2 µM; hit rate 1% among 360,000; HEK293 T-REx D1 cells, calcium flux, agonist mode; P21728; in the data active = activation above about 30%; note: 0% is about no effect
#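 Inducible HEK293 T-REx D1 cells, force-coupled to calcium signalling, were plated at 4000 cells/well with tetracycline and held overnight at 30 C. After no-wash calcium dye loading, compound-evoked calcium rise over 180 s flagged agonists.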
# D3 antag = D3 dopamine receptor (human) antagonism | P35462 | D3R cells, DiscoveRx beta-arrestin luminescence, antagonist mode; stronger effect = lower value | max response, negative = inhibition, % | AID 652054 | hit rate 2.5% among 360,000; in the data active = max response below about -50%; inconclusive = no clear call, values can overlap the other calls; note: % is set by controls: 0 for no effect and ±100 for the full control effect
# Target sequence (P35462 whole entry, looked up): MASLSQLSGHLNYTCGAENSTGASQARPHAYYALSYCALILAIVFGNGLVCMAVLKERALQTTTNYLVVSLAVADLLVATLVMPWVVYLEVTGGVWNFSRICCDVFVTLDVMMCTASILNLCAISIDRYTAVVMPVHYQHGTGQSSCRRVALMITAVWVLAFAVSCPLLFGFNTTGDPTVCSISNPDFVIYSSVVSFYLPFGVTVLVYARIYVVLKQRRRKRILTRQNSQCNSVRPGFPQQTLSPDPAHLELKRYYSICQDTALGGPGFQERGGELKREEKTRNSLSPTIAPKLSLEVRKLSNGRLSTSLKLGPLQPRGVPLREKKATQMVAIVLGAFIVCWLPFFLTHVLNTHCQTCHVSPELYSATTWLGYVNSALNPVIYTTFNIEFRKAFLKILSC
#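 Cells plated overnight at 1500 cells/well, then exposed to library compounds with dopamine controls for 90 minutes at 37 degrees C. DiscoveRx reagent added for 30–60 minutes at room temperature; luminescence read, quantitative HTS format.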
# D1 antagonist = blocks dopamine activation of the human D1 receptor. P21728. hit rate 3.2% among 360,000. HEK293 TREx D1 cells, calcium flux, dopamine EC80; stronger effect = lower value. activity change, negative = inhibition, % at 10 µM; in the data active = activity change below about -30%; note: % is set by controls: 0 for no effect and ±100 for the full control effect
#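 Inducible Hek293 Trex D1 cells (tetracycline, overnight, 30 C). Calcium dye 30–90 min RT. Antagonist mode: EC80 dopamine added after 180 s compound read.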
# DRD3 agonist = activates the human D3 dopamine receptor; hit rate 0.58% among 410,000; max activation, %; D3R DiscoveRx beta-arrestin cells, luminescence, 90 min; AID 652048; in the data active = max activation above about 30%; note: 0% is about no effect
#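 Agonist-mode cell screen: cells plated at 1500/well and incubated overnight at 37 °C, then exposed to library compounds for 90 min at 37 °C. Detection reagent was added for 30–60 min at room temperature, and luminescence was read.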
# D1 potentiator = potentiators of human D1 dopamine receptor. P21728. HEK293 TREx D1 cells, calcium flux, dopamine EC20 potentiation. potentiation, % at 10 µM. hit rate 0.036% among 360,000. AID 504651; in the data active = potentiation above about 30%; note: 0% is about no effect
# Numbers without * were called inactive; ? = inconclusive; nt = no result shown; ! = not confirmed by another sample.
SMILES,D1 agonist,D3 antag,D1 antagonist,DRD3 agonist,D1 potentiator
O=C(O)c1cc(-c2ccccc2)n[nH]1,1.5,nt,5.7,nt,-0.1
O=C(NCCN1CCOCC1)c1cc(-c2cccc(Cl)c2)on1,2.1,-21.8,-3.1,-8.5,-3.7
Cc1ccc(Cl)cc1-n1c(=O)cc(N2CCN(c3ccc(F)cc3)CC2)[nH]c1=O,1.5,nt,25.6,9.0,0.2
Cc1ccc2onc(CC(=O)Nc3cccc(C(F)(F)F)c3)c2c1,0.3,nt,-75.3*,-16.6,-6.1
COc1ccc(C(=O)c2cn(Cc3ccccc3)c3ccccc3c2=O)cc1OC,1.0,nt,-33.4*,-11.6,0.2
CC(CN1CCCC1)OC(=O)c1ccc(Cl)cc1 (stereo not given),0.7,-53.8*,-6.0,-24.8,-3.6
Cc1cccc(-c2nn(-c3ccccc3)cc2C(=O)N(C)CC(=O)Nc2ccc(N3CCOCC3)cc2)c1,-0.9,-5.5,-71.4*,0.2,-3.5
O=c1cc(-c2ccccc2)nc(SCc2ccc(Cl)cc2)[nH]1,0.4,27.2,-15.3,1.4,-4.8
COc1ccccc1-c1cc2nc(-c3ccccc3)cc(N3CCN(C(=O)c4ccco4)CC3)n2n1,nt,62.4,nt,39.0*,nt
Cn1c(NCc2ccccc2F)nc2ccccc21,-3.3,nt,16.7,-11.9,-1.8
O=C(CCl)N(c1ccccc1)C1CCCCC1,1.9,-65.4*,-8.6,-11.2,-8.3
Cc1ccc(/C(C#N)=C\c2ccc(N3CCOCC3)o2)cc1,23.5,-64.8*,-13.8,-27.0,-9.8
Cc1c(C(=O)N2CCCCC2)c(S(=O)(=O)NCc2ccc(Cl)cc2)c(C)n1C,-0.2,12.6,9.4,2.0,-1.6
CCC(=O)N1CCc2cc(S(=O)(=O)Nc3cc(C)ccc3OC)ccc21,13.3,nt,-23.9,-16.0,-1.2
NC(=O)CC(NC(=O)Cc1cccc2ccccc12)c1ccc(NCCc2ccc(F)cc2)c([N+](=O)[O-])c1 (stereo not given),1.2,?,11.4,-18.8,1.6
CN(CCCNC(=O)C1CCC(=O)N1Cc1ccccc1Cl)c1ccccc1 (stereo not given),0.9,13.1,-9.9,-20.7,0.8
COc1ccc(NC(=O)CN2CCC(C(N)=O)(N3CCCCC3)CC2)c(OC)c1,-0.2,14.0,-37.2*,2.0,-7.8
COc1cccc(CC2(CO)CCCN(Cc3c(C)cc(C)cc3-n3cccn3)C2)c1 (stereo not given),4.0,-2.1,-36.5*,1.9,-7.5
COc1cc(CNn2cnnc2)ccc1OCC(=O)NC(C)(C)C,1.6,-13.2,-79.1*,-11.3,-3.5
O=C(NC(c1ccc(Cl)cc1)c1cnccn1)C1CCN(CCCOc2ccccc2)CC1 (stereo not given),nt,-84.2*,nt,-12.9,nt
Cc1ccn2c(Nc3ccc4c(c3)OCO4)c(-c3ccc(N(C)C)cc3)nc2c1,-2.1,nt,4.3,-2.7,1.9
CCn1c(=N)n(CCOc2ccc(Br)cc2)c2ccccc21,88.6*,nt,-25.8,9.3,4.0
COc1ccc(NC(=O)Nc2ccccc2F)cc1,-1.1,6.9,3.1,7.9,-1.8
COc1ccccc1CNC(=O)[C@H](C)NC(=O)C1CCN(C(=O)[C@@H](N)Cc2ccccc2)CC1,1.4,12.9,7.4,-2.6,-1.4
COc1ccc2c(c1)c1c(c(=O)n(CCc3ccccc3)c(=O)n1Cc1cccc(Cl)c1)n2C,3.4,nt,-5.1,7.4,-0.8
SMILES,D1 agonist,D3 antag,D1 antagonist,DRD3 agonist,D1 potentiator
Cc1ccc(S(=O)(=O)N(C)C)cc1NC(=S)NC(C)CCC(C)C (stereo not given),12.0,2.3,-58.9*,-14.6,-4.0
CC(=O)Nc1ccc(Nc2nc3ccc(C)cc3n3nnnc23)cc1,-1.1,nt,1.4,0.2,-1.0
COc1cc(CNCc2c[nH]c3ccccc23)cc(OC)c1,25.7,-19.7,-39.8*,-12.0,-6.5
COc1ccc(C(CNC(=O)c2cc3c(s2)CCC(C)C3)N2CCCC2)cc1 (stereo not given),4.4,-105.0*,17.6,-24.2,1.1
CCn1nc(-c2ccccc2)c(-c2ccccc2)c(C(=O)Nc2nc(C)c(C(C)=O)s2)c1=O,3.4,nt,11.4,22.3,-0.4
COc1ccc(S(=O)(=O)c2nnn(-c3ccccc3F)c2C)cc1,10.0,nt,-8.2,-7.8,-3.6
CCOC(=O)C1C(c2cccc(Cl)c2Cl)NC(=O)NC1(O)C(F)(F)F (stereo not given),-3.4,21.3,-58.5*,-2.1,-4.2
CC(=O)OCC1=C[C@@H]2OC(=O)C3=CO[C@@H](O[C@@H]4O[C@H](CO)[C@@H](O)[C@H](O)[C@H]4O)[C@H]1[C@@H]32,4.3,-11.1,nt,70.0*,-2.4
OCCOc1ccc(CN2CCCC(N3CCN(c4ccc(F)cc4)CC3)C2)cc1 (stereo not given),0.3,-21.0,-42.9*,-2.2,-4.8
CC(C)/C=C/CN1CCN(CCCc2ccccc2)C(CCO)C1 (stereo not given),3.2,-63.0*,0.8,-17.5,-1.9
CS(=O)(=O)c1nc(-c2ccc(Br)cc2)cc(-c2ccccc2)c1C#N,3.9,-17.0,-21.2,12.0,-4.8
COc1ccccc1N1CCN(CCCNC(=O)Nc2ccccc2C)CC1,1.9,-27.1,-41.6*,-16.4,-8.1
O=C(Nc1nc2c(s1)CCCC2)c1cc(-c2ccncc2)nc2ccccc12,1.0,?,0.3,-28.5,-3.5
Cc1nn(C)c(Cl)c1CN1CCCC(C(=O)Nc2cccc(-n3cccn3)c2)C1 (stereo not given),5.3,-11.3,-34.8*,-9.0,-3.1
CCOC(=O)c1sc2ncn(CC(=O)Nc3ccc(F)cc3F)c(=O)c2c1C,7.2,nt,-2.5,3.0,1.2
CC1(C)C[C@H](O)[C@]2(CO)[C@H](O)C[C@]3(C)C(=CCC4[C@@]5(C)CC[C@H](O)C(C)(C)C5CC[C@]43C)[C@@H]2C1 (stereo not given in full),nt,-84.4*,nt,-7.4,nt
C/C(N)=C(/C#N)C(=O)COC(=O)c1cccc2ccccc12,3.0,-19.9,-34.3*,1.1,-10.4
O=C(CCc1nc(-c2ccccc2F)no1)NC1CCN(Cc2ccccc2)CC1,31.1*,-51.1*,-30.1*,-0.9,-5.7
COc1ccc(NC(=O)CN(C)S(=O)(=O)c2ccc3c(c2)CCCN3C(C)=O)cc1,0.5,12.4,-42.5*!,-0.1,-0.6
COc1ccc(/C=N/NC(=O)Cn2nc([N+](=O)[O-])cc2C)c(OC)c1OC,2.7,-13.5,-11.1,-6.4,-7.3
COCC1CCN(C(=O)c2cc(COc3ccc4ncccc4c3)on2)CC1,13.5,3.0,-23.3,10.7,-3.0
C#CCNC(=O)C[C@@H]1C[C@@]2(C(=O)OC)CC(C)(C)CC=C2N(Cc2ccco2)C1=O,nt,15.4,nt,-0.8,nt
NCCCC[C@H](NC(=O)[C@@H]1CCCN1C(=O)[C@@H]1CSSC[C@H](NC(=O)CNC(=O)CNC(=O)CN)C(=O)N[C@@H](Cc2ccc(O)cc2)C(=O)N[C@@H](Cc2ccccc2)C(=O)N[C@@H](CCC(N)=O)C(=O)N[C@@H](CC(N)=O)C(=O)N1)C(=O)NCC(N)=O,nt,nt,nt,-15.6,nt
